Compounds with a hit are over-represented: about 2.3% of the library has one in this group of screens.
ERp5 block – inhibitors of ERp5-driven insulin aggregation, primary screen, biochemical, turbidity, absorbance 650 nm, single point; Protein disulfide-isomerase A6 (Homo sapiens), Q15084; 90 min; inhibition, % at 9.99 µM; 350,000 tested, 0.05% active; AID 651711, 2012;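 active means mean replicate inhibition above about 25%, with every replicate also reaching it, limit read from the data, passing the limit was not always enough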
Target sequence (Q15084 whole entry, looked up): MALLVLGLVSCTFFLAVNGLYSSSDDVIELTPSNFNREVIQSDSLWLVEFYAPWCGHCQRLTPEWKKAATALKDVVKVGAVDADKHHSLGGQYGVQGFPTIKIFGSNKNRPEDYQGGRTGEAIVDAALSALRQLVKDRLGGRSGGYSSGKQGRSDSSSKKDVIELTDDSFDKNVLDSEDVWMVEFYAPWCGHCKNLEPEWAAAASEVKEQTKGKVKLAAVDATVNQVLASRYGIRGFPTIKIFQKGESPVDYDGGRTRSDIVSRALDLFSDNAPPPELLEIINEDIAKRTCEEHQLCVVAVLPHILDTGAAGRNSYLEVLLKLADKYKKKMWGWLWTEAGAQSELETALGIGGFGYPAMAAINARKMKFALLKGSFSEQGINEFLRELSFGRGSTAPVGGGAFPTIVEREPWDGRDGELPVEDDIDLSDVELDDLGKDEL
Rtt109 HAT inh – inhibitors of C. albicans Rtt109/Vps75 HAT, primary screen, biochemical, ThioGlo CoA-SH fluorescence, plate reader; Histone acetyltransferase RTT109 (Candida albicans (strain SC5314 / ATCC MYA-2876)), …; purified Rtt109/Vps75, 4 h; inhibition, % at 34.9 µM; 330,000 tested, 0.16% active; AID 540336, 2011;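 active means inhibition of at least 50% in every replicate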
PDI turbidity – inhibitors of human PDI, primary screen, biochemical, turbidity, single point, plate reader; Protein disulfide-isomerase (Homo sapiens), P07237; PDI insulin aggregation turbidity, A650, 90 min; inhibition, % at 10 µM; 350,000 tested, 0.052% active; AID 588391, 2011;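 active means mean inhibition across replicates of 30% or more, whatever share of single replicates reach that level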
SIRT5 block – SIRT5 desuccinylase inhibitors, primary screen, biochemical, fluorescence imaging, single point, set 5; NAD-dependent protein deacylase sirtuin-5, mitochondrial (Homo sapiens), Q9NXA8; Purified SirT5, succinyl-peptide AMC, trypsin-coupled fluorescence; inhibition, % at 15 µM; 330,000 tested, 1.1% active; AID 652115, 2013; in the data active means inhibition above about 15%
DENV2 CPE – inhibitors of DENV2 cytopathic effect, primary screen, cell-based, plate reader, single concentration; CPE inhibition, % at 9.99 µM; DENV2-infected cells, cytopathic effect rescue; 350,000 tested, 1.7% active; in the data active means CPE inhibition above about 20%, passing the limit was not always enough; tested in BHK-21 cells;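 further: 0% = median of neutral control wells and 100% = median of positive control wells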
Numbers without * were called inactive.

For O=C(NCCc1cnccn1)C1CCC(=O)N(Cc2ccc(Cl)cc2)C1 (configuration not stated) the results were ERp5 block -0.4, Rtt109 HAT inh -6.6, PDI turbidity -0.1, SIRT5 block 5.7 and DENV2 CPE -0.7.
For C/C=C/c1ccc2c(c1)O[C@H](CN(C)C(=O)CN1CCOCC1)[C@@H](C)CN([C@H](C)CO)S2(=O)=O the results were ERp5 block -2.9, SIRT5 block 3.0 and DENV2 CPE -4.9.
For CC(=O)Nc1ccc(NC(=O)C(C)OC(=O)C2CCN(S(=O)(=O)c3ccccc3C(F)(F)F)CC2)cc1 (configuration not stated) the results were ERp5 block 19.9, Rtt109 HAT inh 0.8, PDI turbidity 0.9, SIRT5 block 3.8 and DENV2 CPE -7.6.
For COC(=O)C(C(=O)Nc1ccccc1C)C1CCCC1 (configuration not stated) the results were Rtt109 HAT inh 2.9 and PDI turbidity 9.7.
`O=C(Nc1ccc2c(c1)OCO2)N[C@H]1CC[C@H](CCNC(=O)C2CCOCC2)O[C@@H]1CO` gave ERp5 block 0.5, SIRT5 block -3.1 and DENV2 CPE -6.4.
COc1ccc(C(=O)NCC(=O)OCc2ccc(F)cc2)cc1 was read as ERp5 block 0.8, Rtt109 HAT inh -1.6, PDI turbidity 5.8, SIRT5 block 14.0 and DENV2 CPE 1.9.
For O=C(CN1CCN(C(c2ccccc2)c2ccccc2)CC1)N1CCOCC1 the results were ERp5 block -3.1, PDI turbidity -6.3, SIRT5 block -10.3 and DENV2 CPE 22.8*.
Screening COc1ccc(C2=NN(C(=O)CCC(=O)O)C(c3ccc(OC)cc3)C2)cc1 (configuration not stated) returned ERp5 block 1.0, Rtt109 HAT inh -2.6, PDI turbidity 16.8, SIRT5 block 21.4* and DENV2 CPE 2.4.
Screening CCCC(=O)N1C[C@H]2[C@@H](c3ccccc31)[C@@H](CO)N2C(=O)Nc1ccc(F)cc1 returned ERp5 block 0.5, SIRT5 block -0.4 and DENV2 CPE 28.4*.
For CN1C(=O)c2cc(NC(=O)C3CCCC3)ccc2OC[C@H]2O[C@@H](CC(=O)NCC3CC3)CC[C@@H]21 the results were ERp5 block 12.9, SIRT5 block 2.1 and DENV2 CPE 32.4*.
Screening COc1ccc(CC(=O)NNC(=O)CN(C)S(=O)(=O)c2ccc(Cl)cc2)cc1OC returned ERp5 block 2.8, Rtt109 HAT inh -2.0, PDI turbidity -9.3, SIRT5 block -7.8 and DENV2 CPE -2.1.
For COc1ccc(NC(=S)N2CCC(C(=O)c3ccc(F)cc3)CC2)cc1 the results were ERp5 block 6.0, Rtt109 HAT inh 3.2, PDI turbidity -0.1, SIRT5 block -4.7 and DENV2 CPE 37.0*.
For CCC(=O)Nc1ccc2c(c1)C(=O)N(C)C[C@@H](OC)[C@H](C)CN(C(=O)COC)[C@@H](C)CO2 the results were ERp5 block 7.5 and DENV2 CPE 21.1*.
Screening Cc1ccccc1S(=O)(=O)N1CC[C@@H]2[C@H]1c1cc(-c3ccc(C#N)cc3)ccc1N(C)[C@H]2CO returned ERp5 block -1.2, SIRT5 block -6.1 and DENV2 CPE 26.5*.
For CC(C)NC(=O)Nc1ccc2c(c1)C(=O)N([C@@H](C)CO)C[C@@H](C)[C@@H](CN(C)S(=O)(=O)c1cccs1)OCCCC[C@H](C)O2 the results were ERp5 block 4.0, SIRT5 block -1.1 and DENV2 CPE 1.9.
Screening Cc1noc(C)c1NC(=O)Nc1ccc2c(c1)CC(=O)N([C@@H](C)CO)C[C@@H](C)[C@@H](CN(C)C(=O)NC1CCCCC1)O2 returned ERp5 block 12.3, SIRT5 block -6.3 and DENV2 CPE -5.2.
Cc1noc(C)c1NC(=O)N(C)C[C@@H]1Oc2ccc(N(C)C)cc2CC(=O)N([C@H](C)CO)C[C@H]1C was read as ERp5 block -1.9, SIRT5 block 2.1 and DENV2 CPE -8.5.
For O=C(C[C@H]1CC[C@@H]2[C@H](COC[C@@H](O)CN2CC2CCCC2)O1)NCC1CC1 the results were ERp5 block -3.1, SIRT5 block -3.4 and DENV2 CPE inconclusive.
For C[C@H](CO)N1C[C@H](C)[C@@H](CN(C)C(=O)Nc2ccc(C(F)(F)F)cc2)Oc2ccc(NC(=O)Nc3ccc(C(F)(F)F)cc3)cc2CC1=O the results were ERp5 block -3.3, SIRT5 block 1.7 and DENV2 CPE -21.8.
